The list is not random: actives were taken first. Their share in the collection is about 17%.
DT40 TDP1 no CPT = qHTS for Inhibitors of human tyrosyl-DNA phosphodiesterase 1 (TDP1): qHTS in cells in absence of CPT; DT40 Tdp1-/- hTDP1 cells, no CPT, ATP luminescence, 48 h; Potency, µM (series often up to 46.2 µM), for the others: top-dose activity change, negative = growth inhibition, actives largely listed as inhibitors; 15% of 420,000 active; also: % is scaled to controls: 0 for no effect and ±100 for the full control effect; nearly all actives have a fitted effect of over 55% in size
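Cells were dispensed at 400 per well, compounds added by pin tool, plates incubated ≥48 hr at 37 °C, then CellTiter-Glo added for 30 min at room temperature before luminescence reading. Line: DT40 Tdp1-/- complemented with hTDP1; camptothecin omitted.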
TGFb SMAD3 inh = inhibitors of TGF-b signaling; AID 588855; HepG2 CAGA-GFP TGF-b/SMAD3 reporter, GFP fluorescence, 18 h; TGF-beta stimulated, 500 pg/mL final; 1.2% of 410,000 active; Potency, µM (top dose mostly 46.1 µM), for inactives: at the top dose activity, negative = inhibition, actives largely listed as inhibitors; also: % is scaled to controls: 0 for no effect and ±100 for the full control effect; nearly all actives have a fitted effect of over 65% in size
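Per well, imaged GFP fluorescence of HEPG2 CAGA-GFP cells gives the signal; cells get compound, then TGF-beta (500 pg/mL final), 18 h at 37 degrees C; %Activity versus -TGF-beta and +DMSO controls.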
HT1080 IDH1KD tx = kills HT-1080 cells with IDH1 knockdown | HT-1080 IDH1 knockdown viability, ATP luminescence, 48 h | Potency, µM (highest dose often 46.1 µM), without a hit: at the top dose activity, negative = toxicity, most hits filed as cytotoxic | 2% of 360,000 active;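 also: 0% = DMSO wells and -100% = cell-free medium wells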
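Assay cells: HT-1080 with IDH1 knockdown, 750 per well, RPMI/5% FBS. Exposure: 48 h at 37 °C following 2 h pre-incubation. Read: CellTiter-Glo luminescence; fitted concentration-response, curve class assigned.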
HT1080NT lethal = kills 2HG-producing HT-1080-NT fibrosarcoma cells | Potency, µM (titrated, usually from 46.1 µM), for inactives: top-dose activity, negative = less viability, hits mostly cytotoxic | 1.6% of 360,000 active | HT-1080-NT fibrosarcoma viability, CellTiter-Glo ATP luminescence, 48 h | AID 686970;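 also: NT is the 2HG producing partner of a matched IDH1 knockdown line; 0% = DMSO-treated cells and -100% = media-only wells without cells; nearly all actives have a fitted effect of over 55% in size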
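750 cells/well, RPMI + 5% FBS; 2 h settle, compound pin-transfer, 48 h at 37 degrees C. CellTiter-Glo 10 min RT, luminescence. Normalized to DMSO and media-only wells.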
HepG2 viability = kills HepG2 cells in TGF-b inhibitor counter-screen; HepG2 CAGA-GFP viability, ATP luminescence, 18 h; Potency, µM (highest dose often 46.1 µM), for inactives: at the highest dose activity change, negative = cytotoxicity, usual class: cytotoxic; 0.76% of 410,000 active; AID 588856
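CellTiter-Glo luminescence gave cytotoxicity after 18 hours at 37 degrees C. The cells were HepG2 CAGA-GFP in 1% FBS DMEM, stimulated with 500 pg/mL TGF-beta after compound addition. %Activity was normalised to no-cell wells (complete cell-killing) and DMSO (no toxicity), and curves were fitted and classified.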
DT40 TDP1 CPT = growth inhibition of DT40 Tdp1-/-;hTDP1 cells with camptothecin (screen for TDP1 inhibitors). 12% of 420,000 active. Potency, µM (doses to about 46.2 µM), for the others: top-dose activity change, negative = growth inhibition, usual class: inhibitors. chicken DT40 Tdp1-/-;hTDP1 cells + 20 nM CPT, ATP luminescence, 48 h; also: % is scaled to controls: 0 for no effect and ±100 for the full control effect; nearly all actives have a fitted effect of over 55% in size
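Cell growth measured by CellTiter-Glo luminescence after a minimum 48 h, 37 C compound exposure with 20 nM CPT in Tdp1-knockout DT40 cells stably expressing hTDP1, seeded 400/well; qHTS titration format.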
Active calls of the source: *; ! = repeats disagree; [ ] = dose if it differs, or a comment. Calls follow the shape of the dose curve; as a rule, active = well fitted curve in the direction sought with a large enough effect; inconclusive = small, poorly fitted or top-dose-only effect, or another doubt; inactive = no such curve, though single readings can be large; an effect the other way counts as inactive or inconclusive. Potency is read from the fitted curve at half-maximal effect.

`CCCc1nnc(NC(=O)CCC(=O)Nc2ccc(Cl)cc2)s1` gave DT40 TDP1 no CPT 21.3%, TGFb SMAD3 inh 1.6%, HT1080 IDH1KD tx 0.4%, HT1080NT lethal 7.3%, HepG2 viability 12.0% and DT40 TDP1 CPT -3.4%.
For COc1ccccc1CNc1ncnc2sc(C(=O)N3CCN(C)CC3)c(C)c12 the results were DT40 TDP1 no CPT -16.3% and DT40 TDP1 CPT -7.5%[9.04 µM].
Screening O=C(/C=C/c1ccc(F)cc1)N1CCCc2ccccc21 returned DT40 TDP1 no CPT 18.4µM*, TGFb SMAD3 inh -9.0%, HT1080 IDH1KD tx -0.2%, HT1080NT lethal -10.6%, HepG2 viability -2.8% and DT40 TDP1 CPT inconclusive.
For COc1ccc(CCN2CCC(CNC(=O)c3cnn(-c4cccc(Cl)c4)c3C3CCN(C(=O)OC(C)(C)C)CC3)CC2)cc1 the results were DT40 TDP1 no CPT 8.2µM*, TGFb SMAD3 inh -40.8%, HepG2 viability -103.8% and DT40 TDP1 CPT 8.2µM*.
`Cc1ccc(-c2nn3c(C)nnc3s2)cc1NC(=O)c1ccc(OC(C)C)cc1` gave DT40 TDP1 no CPT inconclusive, TGFb SMAD3 inh -10.6%, HT1080 IDH1KD tx -4.2%, HT1080NT lethal 1.5%, HepG2 viability -15.1% and DT40 TDP1 CPT 13µM*.
`Cc1cc(C(=O)COC(=O)c2ccc3c(c2)NC(=O)CS3)c(C)n1CC1CCCO1` (stereo not drawn) gave DT40 TDP1 no CPT 16.4µM*, TGFb SMAD3 inh inconclusive, HT1080 IDH1KD tx -12.4%, HT1080NT lethal 7.1%, HepG2 viability -2.0% and DT40 TDP1 CPT inconclusive.
CCCCCCSc1ccc([C@H]2N[C@@](C)(C(=O)OC)[C@H]3C(=O)N(CC)C(=O)[C@@H]23)cc1 was read as DT40 TDP1 no CPT 18.4µM*, TGFb SMAD3 inh inconclusive, HT1080 IDH1KD tx -10.7%, HT1080NT lethal -20.2%, HepG2 viability -0.6% and DT40 TDP1 CPT 23.1µM*.
`CN(C(=O)C1CCCN(c2ncnc3c2nc2n3CCCCC2)C1)c1cccc(Cl)c1` (stereo not drawn) gave DT40 TDP1 no CPT 11.6µM*, TGFb SMAD3 inh inconclusive, HT1080 IDH1KD tx inconclusive, HT1080NT lethal inconclusive, HepG2 viability -22.7% and DT40 TDP1 CPT 13µM*.
`CCCN(Cc1nc2cc(Cl)ccc2c(=O)[nH]1)C(=O)c1ccc(S(=O)(=O)N2CCCC2)cc1` gave DT40 TDP1 no CPT 20.6µM*, TGFb SMAD3 inh inconclusive, HT1080 IDH1KD tx -2.6%, HT1080NT lethal -16.3%, HepG2 viability -38.4% and DT40 TDP1 CPT inconclusive.
O=C(Cn1cc(C(F)(F)F)ccc1=O)Nc1ccccc1 was read as DT40 TDP1 no CPT -6.1%, TGFb SMAD3 inh -12.6%, HT1080 IDH1KD tx 13.6%, HT1080NT lethal 3.0%, HepG2 viability -4.8% and DT40 TDP1 CPT -2.7%.
Screening COc1ccc2c(c1)CC/C(=C\C=C\c1ccccc1)C2=O returned DT40 TDP1 no CPT 23.1µM*, TGFb SMAD3 inh inconclusive, HT1080 IDH1KD tx 23.8%, HT1080NT lethal 20.3%, HepG2 viability -2.5% and DT40 TDP1 CPT inconclusive.
`Cc1nc2ccccc2cc1C(=O)NCc1ccccc1` gave DT40 TDP1 no CPT 13µM*, TGFb SMAD3 inh -2.5%, HT1080 IDH1KD tx -6.5%, HT1080NT lethal -0.1%, HepG2 viability 0.5% and DT40 TDP1 CPT inconclusive.
